This note sets out measurements from PubChem BioAssay.

Activity calls are given as the source filed them.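 The calls were made as follows, unless noted: active = inhibition at or above 50% at 10 µM; inactive = inhibition below 50%.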

Experiment [1] can be described thus: inhibitors of TNFa-induced NFkB p65 translocation, primary screen, imaging, HUVEC, MLSMR starter and 10KST1 sets (AID 438;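 active = inhibition above 20% together with a positive visual image hit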;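 also: compound added about 3h40 before a 20 min TNFalpha stimulation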;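 as to inhibition: signal is the nuclear over cytoplasmic p65 intensity ratio per well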). To be noted: HUVEC TNFa-induced p65 nuclear translocation; cell count: measured here: nuclei count (cytotoxicity indicator), at 2.08 µM; inhibition: at 2 µM, stronger effect = higher value, 0% TNFa-plus-vehicle, 100% no-TNFa wells.
Experiment [2] in a line: reduction of polyQ htt aggregates in cells – imaging, exon1htt(103Q)mCFP cells, high-content imaging, primary screen (AID 483;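 active = visual image review flags a hit and inhibition of aggregation exceeds 20%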;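 also: compound exposure lasted 3 days before fixation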;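 as to nuclei count: percent of the per-plate median nuclei count of sample wells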). As to conditions: exon1htt(103Q)mCFP cell line, aggregate imaging, at 2 µM; inhibition of aggregation: stronger effect = higher value; nuclei count: measured here: cell count, toxicity.
A short description of experiment [3]: endothelial E-selectin expression blockers – imaging, HUVEC, immunofluorescence, MLSMR starter and 10KST1 sets, primary screen (AID 487;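 active = visually confirmed hit in the image check and inhibition above 20%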;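 as to inhibition: signal is fraction of cell area covered by stained E-selectin grains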;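 as to nuclei count: 100% = median nuclei count of all wells on the same plate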). To be noted: HUVEC TNFalpha-induced E-selectin immunofluorescence imaging, at 2 µM; inhibition: stronger effect = higher value; nuclei count: measured here: cell number, toxicity.
Experiment [4] deals with Voltage-gated potassium channel subunit beta-2 (Rattus norvegicus) (UniProt P62483). Briefly: inhibitors of rat Kvbeta2 reductase activity – biochemical, NADPH fluorescence, primary screen (AID 622;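 active = fluorescence slope higher than the sample average by over 3 SD, cut at about -0.22 in these data, passing the limit was not always enough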;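 also: slope of raw intensity against log time taken from 70 to 1610 s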). As to conditions: recombinant KvBeta, 4-cyanobenzaldehyde reduction, at 10 µM, stronger effect = higher value.
Experiment [5] has the same target. The experiment can be described thus: enhancers of rat Kvbeta2 NADPH turnover – biochemical, NADPH fluorescence, primary screen (AID 623;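 active = NADPH fluorescence slope more negative than the mean of all samples by about 3 SD, 99.7% confidence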;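 also: fluorescence intensity change per second fitted from 20 to 320 s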). To be noted: Recombinant KvBeta, NADPH fluorescence decrease slope, 10 min; at 10 µM; stronger effect = lower value.
In experiment [6] the target is Alpha-2C adrenergic receptor (Homo sapiens) (UniProt P18825). The experiment can be described thus: compounds altering alpha2C-coupled GIRK flux – cell-based, HEK293 alpha2C/GIRK1/2, thallium flux, primary screen (AID 624;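 active = fluorescence slope after compound addition differing from the mean of all screened samples at 99.7% confidence, in either direction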;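 also: slope of fluorescence ratio to pre-addition baseline per second over 15 to 24 s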). As to conditions: thallium flux BTC fluorescence, at 10 µM, actives lie on both sides.
Experiment [7] can be described thus: blockers of RIG-like receptor reporter activation – cell-based, Sendai virus stimulus, luciferase, 10K MLSCN set, TLR/RLR signaling modifier project, primary screen (AID 602276).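 Also: firefly luciferase from ISG56 promoter only with Renilla not read in this screen; 0% = Sendai virus plus DMSO and 100% = medium plus DMSO without virus.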 To be noted: HEK293 RL24 IRF3 luciferase reporter, at 10 µM, stronger effect = higher value.
A short description of experiment [8]: TLR3 IRF3 reporter activation blockers – cell-based, poly I:C stimulus, luciferase, 10K MLSCN set, primary screen (AID 602277;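 active = inhibition of the reporter signal at or above 50%; inactive = inhibition below 50%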). To be noted: HEK293-TLR3 RL24 IRF3 luciferase reporter, at 10 µM, stronger effect = higher value.

Alpha-2C adrenergic receptor (Homo sapiens), sequence (P18825 whole entry, looked up): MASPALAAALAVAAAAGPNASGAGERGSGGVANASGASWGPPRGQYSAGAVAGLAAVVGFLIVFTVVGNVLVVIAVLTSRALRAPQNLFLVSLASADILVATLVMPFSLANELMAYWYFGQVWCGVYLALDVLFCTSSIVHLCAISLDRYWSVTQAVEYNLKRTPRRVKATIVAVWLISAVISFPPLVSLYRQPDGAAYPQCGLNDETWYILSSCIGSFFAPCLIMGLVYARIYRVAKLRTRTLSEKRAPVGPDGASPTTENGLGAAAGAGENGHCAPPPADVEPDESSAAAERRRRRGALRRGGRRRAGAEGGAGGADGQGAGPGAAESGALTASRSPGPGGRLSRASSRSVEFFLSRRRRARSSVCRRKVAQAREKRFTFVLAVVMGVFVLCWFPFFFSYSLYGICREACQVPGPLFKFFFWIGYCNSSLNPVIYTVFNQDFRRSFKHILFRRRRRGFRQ
Voltage-gated potassium channel subunit beta-2 (Rattus norvegicus), sequence (P62483 whole entry, looked up): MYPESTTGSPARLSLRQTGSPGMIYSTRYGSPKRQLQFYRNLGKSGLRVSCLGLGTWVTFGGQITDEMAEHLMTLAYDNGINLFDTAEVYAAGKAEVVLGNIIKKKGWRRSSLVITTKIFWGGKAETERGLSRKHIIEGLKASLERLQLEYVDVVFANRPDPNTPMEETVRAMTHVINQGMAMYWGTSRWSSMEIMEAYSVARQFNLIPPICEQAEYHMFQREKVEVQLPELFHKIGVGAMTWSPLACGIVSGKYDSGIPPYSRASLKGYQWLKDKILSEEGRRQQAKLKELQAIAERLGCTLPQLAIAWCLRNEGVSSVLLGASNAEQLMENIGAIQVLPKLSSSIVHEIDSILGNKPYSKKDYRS

As for `C/C(N)=C(/C#N)C(=O)CSc1nnc(Nc2c(C)cccc2C)s1`, the cell count in experiment [1] worked out at 354. Moreover, the inhibition in experiment [1] was 13.1% (inactive); in experiment [3], -30.9% (inactive); in experiment [7], 6.86% (inactive); in experiment [8], 2.86% (inactive). The inhibition of aggregation in experiment [2] was 8.1% (inactive). For the same compound, the nuclei count in experiment [2] amounted to 70.3%; in experiment [3], 119%. For the same compound, in experiment [4], the fluorescence slope is -0.586 (inactive). For the same compound, in experiment [5], the NADPH fluorescence slope is -5.6e-05 (inactive). Also, in experiment [6], the slope was 0.00543 (inactive).

Regarding `COC(=O)CNC(=O)COC(=O)c1cc(Cl)cc(Cl)c1N`, the cell count in experiment [1] worked out at 473. The inhibition in experiment [1] is 4.7% (inactive); in experiment [3], -81.4% (inactive); in experiment [7] it was -8.86% (inactive); in experiment [8] it was 3.33% (inactive). For the same compound, the inhibition of aggregation in experiment [2] is -2% (inactive). Moreover, the values for the nuclei count in experiment [2] and in experiment [3] were 112% and 123%, respectively. Further, in experiment [4], the fluorescence slope was -0.41 (inactive). In experiment [5], the NADPH fluorescence slope was 1.6e-05 (inactive). In addition, the slope in experiment [6] is 0.0054 (inactive).

Consider `CNc1nnc(-c2cccc(N(C)C)c2)s1`, for which, in experiment [1], the cell count was 742. The inhibition in experiment [1] is -5.1% (inactive); in experiment [3], -67.7% (inactive); in experiment [7], -27.7% (inactive); in experiment [8] it was -96.6% (inactive). Also, the inhibition of aggregation in experiment [2] is -2.3% (inactive). In addition, the nuclei count was 102% in experiment [2] and 91.1% in experiment [3]. In addition, the fluorescence slope in experiment [4] was -0.135 (active). In addition, the NADPH fluorescence slope in experiment [5] is -7.2e-06 (inactive). Besides, in experiment [6], the slope was 0.00491 (inactive).

Consider `NC(=O)c1c(NC(=O)CN2CCCC2)sc2c1CCCC2`, for which the cell count in experiment [1] stood at 577. Further, the inhibition in experiment [1] is 3% (inactive); in experiment [3] it was 15.2% (inactive); in experiment [7], -25.4% (inactive); in experiment [8], -70.1% (inactive). In addition, the inhibition of aggregation in experiment [2] is 5.3% (inactive). Moreover, the nuclei count in experiment [2] was 65.3%; in experiment [3], 84.6%. The fluorescence slope in experiment [4] was -0.599 (inactive). In experiment [5], the NADPH fluorescence slope was -1.9e-05 (inactive). For the same compound, the slope in experiment [6] was 0.00312 (inactive).

For the compound `CCOC(=O)c1ccc(NC(=O)c2ccc(NS(C)(=O)=O)cc2)cc1`, in experiment [1], the cell count turned out to be 473. In addition, the inhibition in experiment [1] was -4.3% (inactive); in experiment [3] it was 32.9% (inactive); in experiment [7], 6.57% (inactive); in experiment [8] it was 11.9% (inactive). Moreover, in experiment [2], the inhibition of aggregation was 8.8% (inactive). Also, the nuclei count in experiment [2] was 95.3%; in experiment [3] it was 95.1%. Besides, the fluorescence slope in experiment [4] was -0.401 (inactive). In addition, the NADPH fluorescence slope in experiment [5] is 4e-05 (inactive). The slope in experiment [6] is 0.00834 (inactive).

For the compound `CCOC(=O)N1CCN(c2c(N3CCN(c4ccccn4)CC3)c(=O)c2=O)CC1`, the cell count in experiment [1] came to 555. The inhibition in experiment [1] is 3.4% (inactive); in experiment [3], -24.6% (inactive); in experiment [7], 9.82% (inactive); in experiment [8], 16.3% (inactive). In experiment [2], the inhibition of aggregation was 25.3% (inactive). In addition, the nuclei count in experiment [2] stood at 76.1%; in experiment [3], 119%. In experiment [4], the fluorescence slope is -0.506 (inactive). Further, the NADPH fluorescence slope in experiment [5] is -5.8e-06 (inactive). Besides, the slope in experiment [6] is 0.00633 (inactive).

On to `Cc1cccc(N2CCN(C(=O)C3CCCN(S(=O)(=O)c4c(C)noc4C)C3)CC2)c1C` (centres undefined), for which, in experiment [1], the cell count came to 599. The inhibition in experiment [1] is -2.3% (inactive); in experiment [3], -85.1% (inactive); in experiment [7], 8.68% (inactive); in experiment [8], 1.25% (inactive). The inhibition of aggregation in experiment [2] is -11.6% (inactive). Further, the values for the nuclei count in experiment [2] and in experiment [3] were 102% and 125%, respectively. For the same compound, in experiment [4], the fluorescence slope is -0.571 (inactive). Further, the NADPH fluorescence slope in experiment [5] is -2.7e-05 (inactive). For the same compound, in experiment [6], the slope is 0.00588 (inactive).

As to `CC(C)(O)C#Cc1ccc(C(=O)N2CCN(C(=O)c3ccco3)CC2)cc1`, in experiment [1], the cell count is 547. Besides, the inhibition in experiment [1] is -7.8% (inactive); in experiment [3] it was 45.3% (inactive); in experiment [7], 16.5% (inactive); in experiment [8], 13.5% (inactive). Further, the inhibition of aggregation in experiment [2] is -25.3% (inactive). The nuclei count stood at 121% in experiment [2] and 133% in experiment [3]. Also, the fluorescence slope in experiment [4] is -0.51 (inactive). Further, the NADPH fluorescence slope in experiment [5] is -3.3e-05 (inactive). For the same compound, the slope in experiment [6] was 0.00463 (inactive).

For `CCOc1ccc(-c2cc(CCCC(=O)N3CCN(c4ccc(OC)cc4)CC3)no2)cc1`, the cell count in experiment [1] came to 513. Moreover, the inhibition in experiment [1] was 0.7% (inactive); in experiment [3] it was -0.1% (inactive); in experiment [7], 11% (inactive); in experiment [8], 24.1% (inactive). Further, the inhibition of aggregation in experiment [2] was 23.7% (inactive). For the same compound, the nuclei count in experiment [2] turned out to be 61%; in experiment [3] it was 86%. Also, the fluorescence slope in experiment [4] was -0.614 (inactive). Further, the NADPH fluorescence slope in experiment [5] is 2.2e-05 (inactive). Besides, the slope in experiment [6] was 0.00539 (inactive).

Regarding `O=C(c1cnn2c(C(F)(F)F)cc(-c3ccco3)nc12)N1CCc2ccccc2C1`, the cell count in experiment [1] came out at 516. The inhibition is 2% (inactive) in experiment [1], -11.7% (inactive) in experiment [3], -19% (inactive) in experiment [7] and -13.6% (inactive) in experiment [8]. For the same compound, the inhibition of aggregation in experiment [2] was 22.2% (inactive). The nuclei count came out at 92.9% in experiment [2] and 67% in experiment [3]. For the same compound, in experiment [4], the fluorescence slope is -0.327 (inactive). Moreover, the NADPH fluorescence slope in experiment [5] is 1.7e-05 (inactive). For the same compound, the slope in experiment [6] was 0.00417 (inactive).

Consider `COc1ccccc1N1CCN(C(=O)CN(Cc2ccc(Cl)cc2)S(C)(=O)=O)CC1`, for which the cell count in experiment [1] was found to be 458. For the same compound, the inhibition in experiment [1] was -7.3% (inactive); in experiment [3], -130% (inactive); in experiment [7], 17.3% (inactive); in experiment [8] it was 24.8% (inactive). In addition, the inhibition of aggregation in experiment [2] is -18.6% (inactive). The nuclei count in experiment [2] was found to be 112%; in experiment [3], 174%. For the same compound, in experiment [4], the fluorescence slope is -0.49 (inactive). The NADPH fluorescence slope in experiment [5] was 7.6e-06 (inactive). Moreover, the slope in experiment [6] is 0.00623 (inactive).

Regarding `Cc1nc2cc(-n3ccc(=O)cc3)ccc2n1-c1ccccc1`, the cell count in experiment [1] stood at 352. Also, the inhibition is -2.1% (inactive) in experiment [1], -286% (inactive) in experiment [3], 19.8% (inactive) in experiment [7] and 99% (active) in experiment [8]. Besides, in experiment [2], the inhibition of aggregation is 1.3% (inactive). Further, the results for the nuclei count in experiment [2] and in experiment [3] were 98.4% and 113%, respectively. Further, in experiment [4], the fluorescence slope was -0.407 (inactive). For the same compound, in experiment [5], the NADPH fluorescence slope is -3.5e-05 (inactive). The slope in experiment [6] was 0.00591 (inactive).

Take `O=C(OCc1ccccc1F)c1ccc2c(c1)OCCO2`: the cell count in experiment [1] came out at 372. Moreover, the inhibition in experiment [1] is 3.4% (inactive); in experiment [3], -0.9% (inactive); in experiment [7] it was -0.266% (inactive); in experiment [8], -113% (inactive). In addition, the inhibition of aggregation in experiment [2] is -14.1% (inactive). The values for the nuclei count in experiment [2] and in experiment [3] were 103% and 90.8%, respectively. In experiment [4], the fluorescence slope was -0.448 (inactive). In addition, the NADPH fluorescence slope in experiment [5] is -8.7e-06 (inactive). Further, the slope in experiment [6] was 0.00627 (inactive).

Consider `COc1cc(NC(=O)C(C)Oc2ccccc2)c(C(=O)O)cc1OC` (centres undefined), for which the cell count in experiment [1] amounted to 622. The inhibition is -1.5% (inactive) in experiment [1], -23.7% (inactive) in experiment [3], 19% (inactive) in experiment [7] and 19.4% (inactive) in experiment [8]. Besides, the inhibition of aggregation in experiment [2] was -0.9% (inactive). Besides, the figures for the nuclei count in experiment [2] and in experiment [3] were 108% and 101%, respectively. For the same compound, in experiment [4], the fluorescence slope is -0.606 (inactive). For the same compound, the NADPH fluorescence slope in experiment [5] was -2.5e-05 (inactive). Further, in experiment [6], the slope is 0.00509 (inactive).
